The values that follow come from PubChem BioAssay.

Assay [1] has as its target Cell division control protein 42 homolog (Homo sapiens) (UniProt P60953). The experiment in a line: activated mutant Cdc42 GTP-binding inhibitors, dose response, biochemical, multiplex bead flow cytometry, Bodipy-FL-GTP (AID 1333;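 active = fitted half-maximal concentration within the tested dose range, moderate curve steepness, a statistically real signal drop, and little compound fluorescence or tag-binding interference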). Background: In flow cytometry, cells or beads pass a laser one at a time.
Assay [2] has the same target. In words: wildtype Cdc42 GTP-binding inhibitors, dose response, biochemical, multiplex bead flow cytometry, Bodipy-FL-GTP (AID 1334;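 active = fitted half-maximal concentration within the tested range, moderate curve steepness, significant signal drop, and little compound fluorescence or bead-linkage interference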). As to conditions: bead-based flow cytometry, Bodipy-FL-GTP binding to GST-Cdc42; at 100 µM (top of the series) unless noted.
Assay [3] deals with GTPase HRas (Homo sapiens) (UniProt P01112). In words: inhibitors of GTP binding to wildtype Ras, dose response, biochemical, multiplex bead flow cytometry (AID 1335). As to conditions: bead-based flow cytometry, Bodipy-GTP binding to GST-Ras; at 100 µM (top of the series) unless noted.
GTPase HRas (Homo sapiens), sequence (P01112 whole entry, looked up): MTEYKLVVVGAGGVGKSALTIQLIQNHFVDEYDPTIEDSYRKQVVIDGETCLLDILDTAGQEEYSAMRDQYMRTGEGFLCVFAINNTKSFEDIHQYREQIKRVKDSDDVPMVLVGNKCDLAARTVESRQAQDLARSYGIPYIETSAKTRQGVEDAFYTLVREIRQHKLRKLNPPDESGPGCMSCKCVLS
Assay [4] deals with Ras-related protein Rab-7a (dog), GTP binding. In words: Rab7 GTP binding inhibitors, potency, dose response, biochemical, wildtype, multiplex bead flow cytometry (AID 1336; call rule not given here).
Assay [5] addresses Ras-related C3 botulinum toxin substrate 1 (Homo sapiens) (UniProt P63000). In words: wildtype Rac1 GTP binding inhibitors, dose response, biochemical, multiplex bead flow cytometry (AID 1340;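 active = dose curve with midpoint inside tested range, moderate steepness, plateau gap beyond fit error, low compound glow and bead-link interference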). As to conditions: GST-Rac1 beads, Bodipy-FL-GTP binding; at 100 µM (top of the series) unless noted.
Assay [6] has as its target GTPase HRas (Homo sapiens) (UniProt P01112). The experiment in a line: activated Ras mutant GTP binding inhibitors, dose response, biochemical, multiplex bead flow cytometry (AID 1341;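 active = dose-response curve with midpoint inside the tested range, moderate steepness, significant amplitude and little compound fluorescence or bead-attachment interference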;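 also: GST-tagged constitutively activated Ras mutant immobilized on beads and multiplexed with other GTPases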).

For part of these data: Measured potencies and affinities stand elsewhere. Active and inactive are the calls of the source.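 The calls were made as follows, unless noted: active = fitted half-maximal concentration within 10 nM to 100 µM, steepness 0.5 to 2, significant signal drop, low assay interference; inactive = the rest.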

Cell division control protein 42 homolog (Homo sapiens), sequence (P60953 whole entry, looked up): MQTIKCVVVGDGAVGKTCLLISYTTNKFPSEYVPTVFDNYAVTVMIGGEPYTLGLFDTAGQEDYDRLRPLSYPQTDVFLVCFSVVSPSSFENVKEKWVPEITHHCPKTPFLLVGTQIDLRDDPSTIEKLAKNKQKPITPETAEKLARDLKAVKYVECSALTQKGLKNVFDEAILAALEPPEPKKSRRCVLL

For the compound `CC(C)C(=O)N1CCN(c2ccccc2NC(=O)c2cccc(Cl)c2)CC1`, the result in assay [1], in assay [4] and in assay [6] was inactive. Besides, in assay [2], the fluorescence, percent of control (lower = inhibition) amounted to 34.8%. For the same compound, in assay [3], the GTP binding, percent of control is 82.2%. This compound also showed a GTP binding signal, raw median fluorescence (lower = inhibition) (MCF (arbitrary fluorescence units)) in assay [5] of 269.
For the compound `COc1ccc(C(=O)N[C@H](C(=O)OCc2cc(=O)oc3cc(C)ccc23)C(C)C)cc1`, the outcome in assay [1], in assay [4] and in assay [6] was inactive. In addition, in assay [2], the fluorescence, percent of control (lower = inhibition) is 50.4%. For the same compound, the GTP binding, percent of control in assay [3] stood at 63.8%. In assay [5], this compound registered a GTP binding signal, raw median fluorescence (lower = inhibition) (MCF (arbitrary fluorescence units)) of 202.
Turning to `Cc1cccc(CCNc2ncccc2C(=O)O)c1`, the result in assay [1], in assay [4] and in assay [6] was inactive. Further, in assay [2], the fluorescence, percent of control (lower = inhibition) amounted to 122%. The GTP binding, percent of control in assay [3] stood at 337%. Further, the GTP binding signal, raw median fluorescence (lower = inhibition) (MCF (arbitrary fluorescence units)) in assay [5] was determined as 101.
`CCOc1ccc(-n2c(C)nc3cc(C(=O)NCc4ccc5c(c4)OCO5)ccc32)cc1`: the call in assay [1], in assay [4] and in assay [6] was inactive. Also, the fluorescence, percent of control (lower = inhibition) in assay [2] amounted to 41.7%. The GTP binding, percent of control in assay [3] was found to be 62.5%. In assay [5], this compound showed a GTP binding signal, raw median fluorescence (lower = inhibition) (MCF (arbitrary fluorescence units)) of 163.
For `Cc1no[n+]([O-])c1COc1cccc(/C=C2\N=C(c3ccccc3)OC2=O)c1`, the result in assay [1], in assay [4] and in assay [6] was inactive. In addition, the fluorescence, percent of control (lower = inhibition) in assay [2] came to 46.6%. In assay [3], the GTP binding, percent of control was 60.8%. For the same compound, the GTP binding signal, raw median fluorescence (lower = inhibition) (MCF (arbitrary fluorescence units)) in assay [5] came out at 184.
On to `COCc1cc(C)nc(N/N=C/c2ccc(-c3ccc(C(=O)O)c(Cl)c3)o2)c1C#N`, for which the call in assay [1], in assay [4] and in assay [6] was inactive. The fluorescence, percent of control (lower = inhibition) in assay [2] turned out to be 30.6%. In assay [3], the GTP binding, percent of control was 74.4%. Further, in assay [5], the GTP binding signal, raw median fluorescence (lower = inhibition) (MCF (arbitrary fluorescence units)) was 180.
On to `CSc1ncccc1C(=O)OCC(=O)N1CCOCC1`, for which the compound was called inactive in assay [1], in assay [4] and in assay [6]. Besides, the fluorescence, percent of control (lower = inhibition) in assay [2] stood at 84.4%. The GTP binding, percent of control in assay [3] was determined as 160%. In assay [5], this compound had a GTP binding signal, raw median fluorescence (lower = inhibition) (MCF (arbitrary fluorescence units)) of 170.
For the compound `COc1ccc(C(=O)O)c(OCc2ccccc2C)c1`, the call in assay [1], in assay [4] and in assay [6] was inactive. Also, in assay [2], the fluorescence, percent of control (lower = inhibition) came out at 62.5%. The GTP binding, percent of control in assay [3] was 208%. In assay [5], this compound came in with a GTP binding signal, raw median fluorescence (lower = inhibition) (MCF (arbitrary fluorescence units)) of 57.3.
`OC(CNCCC1C=Nc2ccccc21)Cn1c2ccc(Cl)cc2c2cc(Cl)ccc21` (stereo not given): the compound was classed as inactive in assay [1], in assay [4] and in assay [6]. Besides, the fluorescence, percent of control (lower = inhibition) in assay [2] is 60.4%. Moreover, in assay [3], the GTP binding, percent of control amounted to 67.9%. In assay [5], the GTP binding signal, raw median fluorescence (lower = inhibition) (MCF (arbitrary fluorescence units)) worked out at 386.
As to `CCOC(=O)c1c(-c2ccccc2)csc1NC(=O)/C(C#N)=C/c1ccc(O)c(OC)c1`, the call in assay [1], in assay [4] and in assay [6] was inactive. Besides, the fluorescence, percent of control (lower = inhibition) in assay [2] stood at 79.7%. The compound also came in with a GTP binding, percent of control in assay [3] of 85%. This compound also registered a GTP binding signal, raw median fluorescence (lower = inhibition) (MCF (arbitrary fluorescence units)) in assay [5] of 233.
`Cc1ccc(C(=O)O)c(NCc2c(C)cccc2C)n1`: the compound was classed as inactive in assay [1], in assay [4] and in assay [6]. The fluorescence, percent of control (lower = inhibition) in assay [2] amounted to 58.8%. The compound also registered a GTP binding, percent of control in assay [3] of 224%. This compound also displayed a GTP binding signal, raw median fluorescence (lower = inhibition) (MCF (arbitrary fluorescence units)) in assay [5] of 54.1.
Take `CCCOc1ccc(OCCSc2nc3ccccc3n2CC(=O)O)cc1`: the outcome in assay [1], in assay [4] and in assay [6] was inactive. Besides, the fluorescence, percent of control (lower = inhibition) in assay [2] was determined as 60.2%. Also, the GTP binding, percent of control in assay [3] is 87.7%. Moreover, the GTP binding signal, raw median fluorescence (lower = inhibition) (MCF (arbitrary fluorescence units)) in assay [5] is 35.1.
As to `O=C(O)c1ccccc1C(=O)OCc1ccc(F)cc1F`, the call in assay [1], in assay [4] and in assay [6] was inactive. Further, the fluorescence, percent of control (lower = inhibition) in assay [2] was 89.8%. In assay [3], the GTP binding, percent of control turned out to be 106%. In assay [5], this compound came in with a GTP binding signal, raw median fluorescence (lower = inhibition) (MCF (arbitrary fluorescence units)) of 72.5.
As to `COc1ccc(-c2cc(C(F)(F)F)c3c(n2)sc2c(O)cc(=O)[nH]c23)c(OC)c1`, the compound was called inactive in assay [1], in assay [4] and in assay [6]. In addition, the fluorescence, percent of control (lower = inhibition) in assay [2] is 38.1%. The compound also showed a GTP binding, percent of control in assay [3] of 76.3%. The compound further yielded a GTP binding signal, raw median fluorescence (lower = inhibition) (MCF (arbitrary fluorescence units)) in assay [5] of 162.
For the compound `CCOc1cc(/C=N/NC(=O)c2cccs2)cc([N+](=O)[O-])c1O`, the compound was called inactive in assay [1], in assay [4] and in assay [6]. Also, the fluorescence, percent of control (lower = inhibition) in assay [2] was 25.2%. Moreover, in assay [3], the GTP binding, percent of control was found to be 57.7%. The compound further registered a GTP binding signal, raw median fluorescence (lower = inhibition) (MCF (arbitrary fluorescence units)) in assay [5] of 108.
